{"source": "paper PMC7862700", "about": "“An all-to-all approach to the identification of sequence-specific readers for epigenetic DNA modifications on cytosine”", "test_in_all_cases": "DAPPL (digital affinity profiling via proximity ligation, sequencing); 10 mM Tris-HCl pH 7.5, 50 mM NaCl, 1 mM DTT, 4% glycerol, room temperature, 30 min; GST-TFs on glutathione beads, 16-mer random dsDNA library, 0.1% formaldehyde crosslink after washing; high values mean tight binding", "settings_in_all_cases": "protein: recombinant; tags: N-terminal GST; dsDNA, one strand shown", "key": {"ELK1": {"target": "T1, ELK1 (Homo sapiens, UniProt P19419 1-428)", "T1 sequence": "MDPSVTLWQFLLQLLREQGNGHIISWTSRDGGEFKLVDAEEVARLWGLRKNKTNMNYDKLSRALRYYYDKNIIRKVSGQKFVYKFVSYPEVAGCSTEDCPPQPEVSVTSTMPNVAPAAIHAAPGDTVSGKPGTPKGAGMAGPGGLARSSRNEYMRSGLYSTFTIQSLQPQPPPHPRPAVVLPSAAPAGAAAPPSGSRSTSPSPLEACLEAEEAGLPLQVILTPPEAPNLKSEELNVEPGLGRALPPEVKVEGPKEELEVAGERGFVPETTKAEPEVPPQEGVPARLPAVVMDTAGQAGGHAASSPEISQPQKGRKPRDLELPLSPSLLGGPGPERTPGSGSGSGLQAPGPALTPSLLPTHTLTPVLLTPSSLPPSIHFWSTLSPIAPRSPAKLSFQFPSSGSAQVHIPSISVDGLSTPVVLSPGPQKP", "in_short": "(§1)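 A tag-only sample was pooled with DNA-barcoded human transcription factors that had been expressed in yeast as GST fusions and captured on glutathione beads. The pools were incubated for 30 min at room temperature with 200 nmole of a random double-stranded 16-mer DNA library in Tris/NaCl/DTT/glycerol buffer, then washed, crosslinked with 0.1% formaldehyde, proximity-ligated (BsaI/T4 ligase, 1 h, 37 °C), PCR-amplified and sequenced on an Illumina NextSeq500. Binding signal is each hexamer's read frequency for a factor divided by its frequency for the tag-only sample.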"}, "GABPA": {"target": "T2, GABPA (Homo sapiens, UniProt Q06546 1-454)", "T2 sequence": "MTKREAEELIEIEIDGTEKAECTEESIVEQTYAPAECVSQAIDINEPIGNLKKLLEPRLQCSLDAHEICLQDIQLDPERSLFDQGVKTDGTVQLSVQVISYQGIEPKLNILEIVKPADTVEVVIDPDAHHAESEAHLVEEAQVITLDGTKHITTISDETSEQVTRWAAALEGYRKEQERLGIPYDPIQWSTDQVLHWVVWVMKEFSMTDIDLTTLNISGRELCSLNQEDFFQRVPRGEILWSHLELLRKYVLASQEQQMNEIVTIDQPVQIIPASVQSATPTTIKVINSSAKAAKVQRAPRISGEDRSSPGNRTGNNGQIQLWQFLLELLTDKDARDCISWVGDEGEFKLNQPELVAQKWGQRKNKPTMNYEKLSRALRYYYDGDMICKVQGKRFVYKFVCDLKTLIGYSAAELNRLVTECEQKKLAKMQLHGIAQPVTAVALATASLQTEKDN", "in_short": "as §1"}, "ERG": {"target": "T3, ERG (Homo sapiens, UniProt P11308 1-479)", "T3 sequence": "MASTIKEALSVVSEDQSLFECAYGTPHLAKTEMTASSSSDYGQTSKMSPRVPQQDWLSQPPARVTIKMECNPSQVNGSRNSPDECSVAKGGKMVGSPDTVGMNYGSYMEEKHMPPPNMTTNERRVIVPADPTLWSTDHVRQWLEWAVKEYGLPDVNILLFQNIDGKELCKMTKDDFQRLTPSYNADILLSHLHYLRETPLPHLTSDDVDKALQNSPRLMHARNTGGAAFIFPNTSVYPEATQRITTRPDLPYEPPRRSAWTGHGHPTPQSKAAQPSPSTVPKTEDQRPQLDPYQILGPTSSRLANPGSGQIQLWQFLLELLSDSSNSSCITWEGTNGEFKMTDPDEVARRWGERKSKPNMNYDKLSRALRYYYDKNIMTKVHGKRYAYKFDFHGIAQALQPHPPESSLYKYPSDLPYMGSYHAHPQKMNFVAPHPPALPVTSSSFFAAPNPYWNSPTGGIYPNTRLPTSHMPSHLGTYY", "in_short": "as §1"}, "ELF1": {"target": "ELF1 (Homo sapiens, UniProt P32519 1-619)", "sequence (P32519 whole entry)": "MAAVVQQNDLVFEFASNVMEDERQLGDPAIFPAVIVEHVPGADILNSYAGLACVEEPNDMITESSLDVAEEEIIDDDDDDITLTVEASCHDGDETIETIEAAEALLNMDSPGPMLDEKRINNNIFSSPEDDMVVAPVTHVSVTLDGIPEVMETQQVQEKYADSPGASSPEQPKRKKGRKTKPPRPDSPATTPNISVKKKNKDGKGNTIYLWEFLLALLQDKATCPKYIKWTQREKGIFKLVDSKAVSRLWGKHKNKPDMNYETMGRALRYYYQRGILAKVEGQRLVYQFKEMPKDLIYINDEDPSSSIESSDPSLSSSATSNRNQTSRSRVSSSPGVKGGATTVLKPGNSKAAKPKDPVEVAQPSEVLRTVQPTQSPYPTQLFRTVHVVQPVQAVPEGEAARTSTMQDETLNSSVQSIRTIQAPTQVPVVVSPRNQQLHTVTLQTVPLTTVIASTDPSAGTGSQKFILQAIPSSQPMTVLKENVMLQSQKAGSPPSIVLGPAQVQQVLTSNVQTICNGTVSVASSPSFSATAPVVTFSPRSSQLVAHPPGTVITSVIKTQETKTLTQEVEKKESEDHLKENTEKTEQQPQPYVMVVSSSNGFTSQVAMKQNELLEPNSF", "in_short": "as §1"}, "EHF": {"target": "T4, EHF (Homo sapiens, UniProt Q9NZC4 1-300)", "T4 sequence": "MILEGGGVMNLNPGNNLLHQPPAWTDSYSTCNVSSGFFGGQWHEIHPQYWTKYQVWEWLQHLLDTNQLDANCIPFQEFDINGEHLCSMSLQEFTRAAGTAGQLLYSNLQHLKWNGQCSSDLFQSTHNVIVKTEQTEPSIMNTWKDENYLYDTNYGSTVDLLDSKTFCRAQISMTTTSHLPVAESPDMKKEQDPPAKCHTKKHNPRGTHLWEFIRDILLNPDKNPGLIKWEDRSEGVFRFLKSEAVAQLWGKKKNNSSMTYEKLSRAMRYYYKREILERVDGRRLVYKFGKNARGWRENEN", "in_short": "as §1"}, "SPIB": {"target": "SPIB (Homo sapiens, UniProt Q01892 1-262)", "sequence (Q01892 whole entry)": "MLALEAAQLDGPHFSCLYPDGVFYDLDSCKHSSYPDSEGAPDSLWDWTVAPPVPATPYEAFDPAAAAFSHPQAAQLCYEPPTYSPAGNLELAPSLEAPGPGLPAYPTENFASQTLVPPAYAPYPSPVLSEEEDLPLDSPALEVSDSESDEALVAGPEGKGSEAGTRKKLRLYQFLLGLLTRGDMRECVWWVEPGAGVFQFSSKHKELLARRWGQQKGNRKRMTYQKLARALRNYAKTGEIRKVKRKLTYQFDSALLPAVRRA", "in_short": "as §1"}, "FEV": {"target": "T5, FEV (Homo sapiens, UniProt Q99581 1-238)", "T5 sequence": "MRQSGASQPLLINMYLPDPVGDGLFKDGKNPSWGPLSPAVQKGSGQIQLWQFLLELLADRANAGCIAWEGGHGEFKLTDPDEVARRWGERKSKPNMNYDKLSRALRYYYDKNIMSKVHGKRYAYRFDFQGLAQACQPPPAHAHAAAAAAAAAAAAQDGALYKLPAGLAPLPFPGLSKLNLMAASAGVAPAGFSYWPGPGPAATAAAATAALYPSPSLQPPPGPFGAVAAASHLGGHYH", "in_short": "as §1"}, "ETV5": {"target": "ETV5 (Homo sapiens, UniProt P41161 1-510)", "sequence (P41161 whole entry)": "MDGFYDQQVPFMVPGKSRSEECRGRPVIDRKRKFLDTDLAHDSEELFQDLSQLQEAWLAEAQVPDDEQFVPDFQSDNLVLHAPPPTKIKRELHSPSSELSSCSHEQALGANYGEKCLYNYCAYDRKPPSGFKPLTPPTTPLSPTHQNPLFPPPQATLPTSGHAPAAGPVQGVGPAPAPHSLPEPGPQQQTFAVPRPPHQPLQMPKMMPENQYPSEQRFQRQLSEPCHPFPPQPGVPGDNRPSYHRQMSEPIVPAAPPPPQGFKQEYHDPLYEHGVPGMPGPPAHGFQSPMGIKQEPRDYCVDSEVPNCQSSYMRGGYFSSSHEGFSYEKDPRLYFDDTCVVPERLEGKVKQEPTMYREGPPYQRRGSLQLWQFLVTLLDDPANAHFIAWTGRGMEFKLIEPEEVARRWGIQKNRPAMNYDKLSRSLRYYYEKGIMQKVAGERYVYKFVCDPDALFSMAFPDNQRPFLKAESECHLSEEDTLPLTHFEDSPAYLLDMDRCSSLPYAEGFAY", "in_short": "as §1"}, "ELF4": {"target": "ELF4 (Homo sapiens, UniProt Q99607 1-663)", "sequence (Q99607 whole entry)": "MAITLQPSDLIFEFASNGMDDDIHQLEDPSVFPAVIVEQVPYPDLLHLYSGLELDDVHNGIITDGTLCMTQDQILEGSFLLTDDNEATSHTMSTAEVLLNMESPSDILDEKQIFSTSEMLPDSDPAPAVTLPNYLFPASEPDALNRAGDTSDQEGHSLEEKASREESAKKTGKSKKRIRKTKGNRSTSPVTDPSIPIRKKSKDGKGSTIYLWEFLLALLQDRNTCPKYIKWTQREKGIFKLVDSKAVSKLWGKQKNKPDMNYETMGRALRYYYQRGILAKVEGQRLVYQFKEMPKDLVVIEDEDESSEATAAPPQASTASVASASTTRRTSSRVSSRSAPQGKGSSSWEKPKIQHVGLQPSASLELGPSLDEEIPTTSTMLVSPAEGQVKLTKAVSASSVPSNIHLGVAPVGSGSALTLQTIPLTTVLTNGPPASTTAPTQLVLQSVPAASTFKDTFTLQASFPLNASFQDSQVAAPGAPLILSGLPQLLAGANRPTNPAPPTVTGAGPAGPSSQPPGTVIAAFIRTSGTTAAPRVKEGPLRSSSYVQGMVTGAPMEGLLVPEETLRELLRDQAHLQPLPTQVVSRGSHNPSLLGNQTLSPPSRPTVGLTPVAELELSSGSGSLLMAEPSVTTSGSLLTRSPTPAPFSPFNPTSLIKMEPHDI", "in_short": "as §1"}, "ETV2": {"target": "T6, ETV2 (Homo sapiens, UniProt O00321 1-342)", "T6 sequence": "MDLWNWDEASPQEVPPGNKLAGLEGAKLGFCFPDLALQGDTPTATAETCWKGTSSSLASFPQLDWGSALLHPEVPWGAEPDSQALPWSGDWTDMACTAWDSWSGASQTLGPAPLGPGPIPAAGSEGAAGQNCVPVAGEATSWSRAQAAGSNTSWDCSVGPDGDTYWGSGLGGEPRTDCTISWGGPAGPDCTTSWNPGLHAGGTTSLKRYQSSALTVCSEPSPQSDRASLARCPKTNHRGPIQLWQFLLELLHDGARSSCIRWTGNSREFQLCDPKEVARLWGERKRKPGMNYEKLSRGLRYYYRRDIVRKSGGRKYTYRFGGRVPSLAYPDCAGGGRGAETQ", "in_short": "as §1"}, "ELF3": {"target": "T7, ELF3 (Homo sapiens, UniProt P78545 1-371)", "T7 sequence": "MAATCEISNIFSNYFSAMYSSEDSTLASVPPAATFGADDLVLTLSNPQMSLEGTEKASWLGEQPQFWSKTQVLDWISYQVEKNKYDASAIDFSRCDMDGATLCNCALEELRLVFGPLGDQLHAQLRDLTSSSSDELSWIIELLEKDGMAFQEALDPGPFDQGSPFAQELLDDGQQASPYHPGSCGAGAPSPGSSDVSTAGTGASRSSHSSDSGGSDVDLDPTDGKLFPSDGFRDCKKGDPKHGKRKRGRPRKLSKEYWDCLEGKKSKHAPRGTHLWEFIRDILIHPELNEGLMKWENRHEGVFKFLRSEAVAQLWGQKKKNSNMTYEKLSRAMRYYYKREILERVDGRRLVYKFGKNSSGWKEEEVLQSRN", "in_short": "as §1"}, "ETV1": {"target": "ETV1 (Homo sapiens, UniProt P50549 1-477)", "sequence (P50549 whole entry)": "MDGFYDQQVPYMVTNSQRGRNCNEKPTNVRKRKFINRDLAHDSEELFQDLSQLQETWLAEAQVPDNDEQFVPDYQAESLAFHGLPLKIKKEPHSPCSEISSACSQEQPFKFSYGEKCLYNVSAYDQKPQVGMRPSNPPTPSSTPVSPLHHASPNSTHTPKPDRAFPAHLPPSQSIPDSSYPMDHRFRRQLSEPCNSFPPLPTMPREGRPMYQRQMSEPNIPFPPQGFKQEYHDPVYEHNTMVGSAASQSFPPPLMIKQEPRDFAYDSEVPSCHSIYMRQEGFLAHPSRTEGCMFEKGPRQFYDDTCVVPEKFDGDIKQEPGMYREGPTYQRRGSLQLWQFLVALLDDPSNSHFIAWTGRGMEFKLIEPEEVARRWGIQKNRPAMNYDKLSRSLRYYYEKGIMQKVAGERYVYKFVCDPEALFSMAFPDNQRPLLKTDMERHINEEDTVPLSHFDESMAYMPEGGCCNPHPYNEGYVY", "in_short": "as §1"}, "ERF": {"target": "T8, ERF (Homo sapiens, UniProt P50548 1-548)", "T8 sequence": "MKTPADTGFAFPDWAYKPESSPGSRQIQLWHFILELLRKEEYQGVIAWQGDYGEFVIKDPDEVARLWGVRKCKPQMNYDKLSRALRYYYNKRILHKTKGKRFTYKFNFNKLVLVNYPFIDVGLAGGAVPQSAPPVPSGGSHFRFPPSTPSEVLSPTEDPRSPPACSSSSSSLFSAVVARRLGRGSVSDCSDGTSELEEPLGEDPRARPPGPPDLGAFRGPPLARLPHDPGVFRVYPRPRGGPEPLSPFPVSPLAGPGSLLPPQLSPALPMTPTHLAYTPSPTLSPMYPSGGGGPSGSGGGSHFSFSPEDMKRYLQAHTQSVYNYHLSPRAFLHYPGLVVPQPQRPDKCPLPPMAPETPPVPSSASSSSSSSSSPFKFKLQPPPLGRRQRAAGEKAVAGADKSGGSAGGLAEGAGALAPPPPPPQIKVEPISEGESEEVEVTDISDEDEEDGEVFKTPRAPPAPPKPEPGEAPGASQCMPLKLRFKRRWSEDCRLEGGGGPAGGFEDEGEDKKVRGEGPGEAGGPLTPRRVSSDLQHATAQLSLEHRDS", "in_short": "as §1"}, "SPDEF": {"target": "T9, SPDEF (Homo sapiens, UniProt O95238 1-335)", "T9 sequence": "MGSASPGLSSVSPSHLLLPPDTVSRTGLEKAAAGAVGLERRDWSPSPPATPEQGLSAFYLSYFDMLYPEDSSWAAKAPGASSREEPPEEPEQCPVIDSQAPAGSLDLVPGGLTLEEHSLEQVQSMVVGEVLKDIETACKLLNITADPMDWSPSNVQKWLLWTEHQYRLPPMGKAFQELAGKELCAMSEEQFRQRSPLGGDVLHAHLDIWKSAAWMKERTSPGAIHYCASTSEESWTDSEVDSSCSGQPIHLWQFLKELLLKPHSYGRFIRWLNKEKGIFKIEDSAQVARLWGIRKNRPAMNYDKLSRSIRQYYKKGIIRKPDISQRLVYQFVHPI", "in_short": "as §1"}, "ETV3": {"target": "T10, ETV3 (Homo sapiens, UniProt P41162-2 1-143)", "T10 sequence": "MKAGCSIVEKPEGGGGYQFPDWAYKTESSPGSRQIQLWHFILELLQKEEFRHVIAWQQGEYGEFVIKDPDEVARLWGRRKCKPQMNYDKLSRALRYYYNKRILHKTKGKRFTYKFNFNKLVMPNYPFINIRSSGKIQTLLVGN", "in_short": "as §1"}}}
{"sequence": "TCGTAT", "values": [{"measurement": "binding signal", "setting": "ELK1", "value": "1.08 fold enrichment (6-mer frequency, TF over GST control)"}, {"measurement": "binding signal", "setting": "GABPA", "value": "1.01 fold enrichment (6-mer frequency, TF over GST control)"}, {"measurement": "binding signal", "setting": "ERG", "value": "1.03 fold enrichment (6-mer frequency, TF over GST control)"}, {"measurement": "binding signal", "setting": "ELF1", "value": "1.03 fold enrichment (6-mer frequency, TF over GST control)"}, {"measurement": "binding signal", "setting": "EHF", "value": "1 fold enrichment (6-mer frequency, TF over GST control)"}, {"measurement": "binding signal", "setting": "SPIB", "value": "1.07 fold enrichment (6-mer frequency, TF over GST control)"}, {"measurement": "binding signal", "setting": "FEV", "value": "1.05 fold enrichment (6-mer frequency, TF over GST control)"}, {"measurement": "binding signal", "setting": "ETV5", "value": "1.02 fold enrichment (6-mer frequency, TF over GST control)"}, {"measurement": "binding signal", "setting": "ELF4", "value": "1.02 fold enrichment (6-mer frequency, TF over GST control)"}, {"measurement": "binding signal", "setting": "ETV2", "value": "1.12 fold enrichment (6-mer frequency, TF over GST control)"}, {"measurement": "binding signal", "setting": "ELF3", "value": "1.05 fold enrichment (6-mer frequency, TF over GST control)"}, {"measurement": "binding signal", "setting": "ETV1", "value": "1 fold enrichment (6-mer frequency, TF over GST control)"}, {"measurement": "binding signal", "setting": "ERF", "value": "1.06 fold enrichment (6-mer frequency, TF over GST control)"}, {"measurement": "binding signal", "setting": "SPDEF", "value": "1.05 fold enrichment (6-mer frequency, TF over GST control)"}, {"measurement": "binding signal", "setting": "ETV3", "value": "1.05 fold enrichment (6-mer frequency, TF over GST control)"}]}
